Experimental data reported in article PMC4336329 (PLoS ONE, 2015).
The campaign covered roughly 310,000 compounds. About 14,000 (4.5%) showed an effect of 50% or more. The effect is printed as a negative number. The full list was thinned out, with strong results kept by preference.

What follows are molecules tested against human ether-à-go-go-related gene (hERG) potassium channel (human, UniProt Q12809) (assay: primary screen, population patch clamp on CHO cells stably expressing hERG; higher = less effect of the substance).
Chain of human ether-à-go-go-related gene (hERG) potassium channel (Q12809 whole entry, looked up): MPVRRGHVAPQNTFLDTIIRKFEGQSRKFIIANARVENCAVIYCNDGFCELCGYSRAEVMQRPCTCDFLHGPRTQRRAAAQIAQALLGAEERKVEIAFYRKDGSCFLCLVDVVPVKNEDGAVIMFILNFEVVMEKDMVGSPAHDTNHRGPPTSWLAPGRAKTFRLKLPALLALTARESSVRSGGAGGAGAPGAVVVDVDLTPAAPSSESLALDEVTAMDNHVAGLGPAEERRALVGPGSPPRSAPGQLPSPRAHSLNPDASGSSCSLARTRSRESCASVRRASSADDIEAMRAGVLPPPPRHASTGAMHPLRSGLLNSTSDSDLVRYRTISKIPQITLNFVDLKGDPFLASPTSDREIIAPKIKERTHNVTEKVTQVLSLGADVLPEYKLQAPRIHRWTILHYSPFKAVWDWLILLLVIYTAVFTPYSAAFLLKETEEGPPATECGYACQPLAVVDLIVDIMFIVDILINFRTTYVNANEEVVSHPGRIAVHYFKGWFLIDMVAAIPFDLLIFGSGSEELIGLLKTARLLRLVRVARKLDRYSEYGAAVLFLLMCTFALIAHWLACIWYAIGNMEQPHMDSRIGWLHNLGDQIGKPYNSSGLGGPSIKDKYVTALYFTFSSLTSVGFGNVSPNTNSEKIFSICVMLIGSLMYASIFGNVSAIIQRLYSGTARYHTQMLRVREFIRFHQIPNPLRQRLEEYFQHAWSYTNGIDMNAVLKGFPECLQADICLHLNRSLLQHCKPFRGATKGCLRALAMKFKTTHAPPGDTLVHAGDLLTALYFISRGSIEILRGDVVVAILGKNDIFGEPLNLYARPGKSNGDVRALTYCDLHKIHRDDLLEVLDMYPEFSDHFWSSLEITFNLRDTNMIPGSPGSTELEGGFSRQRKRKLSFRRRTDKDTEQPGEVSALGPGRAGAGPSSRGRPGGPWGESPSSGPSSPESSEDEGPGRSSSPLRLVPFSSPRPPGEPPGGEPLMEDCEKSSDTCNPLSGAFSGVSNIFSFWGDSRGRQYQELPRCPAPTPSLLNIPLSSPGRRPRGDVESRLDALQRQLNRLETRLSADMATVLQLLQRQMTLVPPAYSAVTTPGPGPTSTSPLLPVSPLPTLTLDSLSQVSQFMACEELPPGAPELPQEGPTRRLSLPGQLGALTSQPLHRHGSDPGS
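Further: peak tail current of the secondary pulse compared with the same well before compound.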

| Compound | hERG current change (%, negative = inhibition) at 10uM |
| --- | --- |
| Cc1c(OC(C)C(=O)NCCCN2CCOCC2)ccc2c1oc(=O)c1ccccc12 (centres unmarked) | 6.19% |
| COC(=O)CSc1nnc(COc2ccc3ccccc3c2)o1 | 19% |
| Cc1cc(Nc2ccc([N+](=O)[O-])cc2)c2ccccc2n1 | -20% |
| COc1ccc(OCC(O)CNCCNc2nccc(C(F)(F)F)n2)cc1 (centres unmarked) | -23.3% |
| CCOc1ccccc1C1CC(c2ccc(Br)cc2)Nc2nc(N)nn21 (centres unmarked) | -55.1% |
| COc1cc(C)nc(N2CCC(C(=O)NC3CCCCC3)CC2)n1 | -3.08% |
| CN(C)CCCN(C(=O)c1ccco1)c1nc2ccc(F)cc2s1.Cl | -70.5% |
| C=CCc1ccccc1OCC(O)CN1C(=O)c2ccccc2C1=O (centres unmarked) | -27.2% |
| O=C(O)CNc1ncccc1[N+](=O)[O-] | -86.1% |
| O=C(c1cc(Br)ccc1OC(F)F)N1CCN2CCCC2C1 (centres unmarked) | -4.15% |
| Cc1ccc(-c2[nH]nc3c2C(c2ccsc2)C(C#N)=C(N)O3)cc1 (centres unmarked) | -18.9% |
| Cc1cc(C)nc(/N=C(\N)Nc2ccccc2-c2ccccc2)n1 | -43.2% |
| CCN(CC(=O)Nc1c(F)cccc1F)C(=O)c1cc([N+](=O)[O-])ccc1N1CCOCC1 | -4.57% |
| Cc1cc(Br)ccc1NC(=O)CNC(=O)Cc1ccc(S(=O)(=O)N2CCOCC2)s1 | -33.8% |
| Nc1c(C(=O)CSc2nccn2-c2ccc(Cl)cc2)c(=O)[nH]c(=O)n1C1CC1 | 17.5% |
| OCCN(CCO)c1ncnc2c1sc1nc(N3CCOCC3)c3c(c12)CCCC3 | -13.3% |
| COCCn1c(C)cc(C(=O)COC(=O)c2cncc(Br)c2)c1C | -31.3% |
| O=C(N/N=C/c1ccco1)c1ccc(NC(=O)C2CC2)cc1 | 18.2% |
| O=C(NCc1ccco1)c1cc(-c2cccnc2)nc2ccc(Cl)cc12 | -36.3% |
| C=CCc1ccc(OCCCN2CCCC(C)C2)c(OC)c1.O=C(O)C(=O)O (centres unmarked) | -65.8% |
| COc1ccc(C(=O)CCC(=O)NCCc2c[nH]c3ccccc23)cc1OC | 21.2% |
| COc1ccc(-n2ncc3c2CC(C)(C)CC3NC(=O)c2c(C)cc(=O)oc2C)cc1 (centres unmarked) | -51.1% |

| Compound | hERG current change (%, negative = inhibition) at 10uM |
| --- | --- |
| Cc1ccccc1NC(=O)CSc1ccc2nnc(-c3ccccn3)n2n1 | -23.8% |
| O=C(NC1CC1)c1ccc2c3c(cccc13)CC2 | -2.52% |
| CCN1C(=O)N(c2ccc(Cl)cc2)C(C)=CC1(C)C | 6.6% |
| Cn1c(CCNC(=O)c2ccco2)nc2cc(NS(=O)(=O)c3ccccc3)ccc21 | -6.01% |
| Cc1c(NC(=O)c2cc3c(=O)n4ccccc4nc3s2)c(=O)n(-c2ccccc2)n1C | 8.11% |
| O=C(Nc1cc(F)cc(F)c1)c1ccc(NCCc2ccccc2)c([N+](=O)[O-])c1 | 3.74% |
| COCCC(=O)N1CCCC(CCC(=O)NCc2ccc(F)c(F)c2)C1 (centres unmarked) | 22.8% |
| COc1ccc(C(=O)Nc2nc3ccccc3[nH]2)cc1OC | -6.47% |
| O=C(N/N=C/c1ccc([N+](=O)[O-])o1)C1CCCC1 | 10.6% |
| CNc1nc(SC(C)C(=O)Nc2ccc(Cl)c(Cl)c2)nc(N2CCOCC2)n1 (centres unmarked) | 19.6% |
| COc1ccccc1NC(=O)NNC(=O)C(C)Oc1ccc2ccccc2c1 (centres unmarked) | 9.36% |
| Cc1nc(C)c(C(=O)N2CCCC(C(=O)c3ccc(Cl)cc3C)C2)s1 (centres unmarked) | -23% |
| COc1ccc(C(=O)NC(=S)Nc2ccc3[nH]c(=O)[nH]c3c2)c(OC)c1 | 5.35% |
| COc1cnn(-c2cc(Oc3ccc(C)cc3)ncn2)c(=O)c1Cl | 2.74% |
| C=CCn1c(SCc2ccc([N+](=O)[O-])cc2)nnc1C(C)NC(=O)c1ccccc1 (centres unmarked) | -54.5% |
| O=C(NC1CCCCC1)c1cc(C2CC2)nn1-c1ccccc1 | -51.2% |
| CN(Cc1ccccn1)C(=O)CC1C(=O)NCCN1Cc1ccc(F)cc1Cl (centres unmarked) | 16.4% |
| COc1ccc(C(CC(=O)NCc2ccco2)c2ccc(F)cc2)cc1 (centres unmarked) | -22.4% |
| O=C(Cn1cccc1)N1CCN(C(c2ccccc2)c2ccccc2)CC1 | -3.68% |
| CC(=O)OCC1OC(OCc2cn(C[C@H]3CC[C@@H]([C@@H]4CC[C@H](Cn5cc(COC6OC(COC(C)=O)C(OC(C)=O)C(OC(C)=O)C6OC(C)=O)nn5)O4)O3)nn2)C(OC(C)=O)C(OC(C)=O)C1OC(C)=O (some centres unmarked) | 0.857% |
| Cc1cc(=O)n(C)c(=O)n1CCCCCOc1cccc([N+](=O)[O-])c1 | -57.9% |
| CCOc1ccc2nc(N(Cc3ccccc3)C(=O)CCNC(C)=O)sc2c1 | -61% |

| Compound | hERG current change (%, negative = inhibition) at 10uM |
| --- | --- |
| COc1ccc(N(C)S(=O)(=O)c2cccc(C(=O)NCC(c3ccco3)N3CCCC3)c2)cc1 (centres unmarked) | -33.9% |
| O=C(c1cc(-c2ccncc2)nc2ccccc12)N1CCN(c2ccccc2O)CC1 | -64.3% |
| O=C(C1=C[C@H](c2ccccc2)C[C@H](OCCCCO)O1)N1CCN(Cc2ccc3c(c2)OCO3)CC1 | -41.8% |
| O=C(CN1CCC(NC(=O)c2ccccc2F)CC1)Nc1ccc2c(c1)OCO2 | -41.7% |
| Cc1ccc(-c2nnc(SCC(=O)Nc3ccccc3F)o2)cc1 | 6.53% |
| COc1ccc(OC)c(/C=N/NC(=O)c2cc[n+](CC(=O)c3ccccc3)cc2)c1.[Br-] | -5.33% |
| Cc1ccccc1OCC(=O)NCCS(=O)(=O)N1CCN(c2ccc(F)cc2)CC1 | -66.6% |
| CCOC(=O)N1CCN(CC(=O)Nc2nc3ccccc3s2)CC1 | -35.5% |
| O=C(CN1CCCCCCC1)N/N=C/c1ccc(F)c(F)c1 | -33.7% |
| Cc1ccc(C(=O)O/N=C(\N)Cc2cccs2)c(Cl)c1 | 0.558% |
| Cc1nc2nc(NC(=O)c3ccco3)nn2c(C)c1Cl | -1.18% |
| CC(Oc1ccc(C#N)cc1)C(=O)c1ccc(F)c(F)c1 (centres unmarked) | -51.6% |
| CC(C)(CC(=O)OCC(=O)Nc1ccccc1F)CC1=NS(=O)(=O)c2ccccc2N1 | 0.85% |
| COc1cccc(CN2CCN(C3CCN(c4ccccc4F)CC3)CC2CCO)c1 (centres unmarked) | -74.9% |
| NC(=O)C1CCN(C(=O)c2cc3n(n2)C(C(F)(F)F)CC(c2ccco2)N3)CC1 (centres unmarked) | 14.8% |
| CN(C)S(=O)(=O)c1cc(NC(=O)Cn2ccsc2=N)ccc1Cl.Cl | -56.3% |
| COc1ccccc1C(c1nnnn1C(C)(C)C)N1CCCCCC1 (centres unmarked) | -20.9% |
| N#CC(CO)(Cc1ccc(OC(F)F)cc1)c1nc2ccccc2[nH]1 (centres unmarked) | -52% |
| COc1ccc(C(=O)OCC(=O)N(C)C2CCS(=O)(=O)C2)cc1S(=O)(=O)N(C)Cc1ccccc1 (centres unmarked) | -15.7% |
| O=C(C1CCN(S(=O)(=O)c2cccc3cccnc23)CC1)N1CCn2c1nc1ccccc12 | -9.66% |
| CCOC(=O)Cc1csc(NC(=O)C(NC(=O)C2CCC(C)CC2)C(C)C)n1 (centres unmarked) | 23.5% |
| CC(=O)N1CCN(CCN=CC2=C(O)CC(c3ccc(Cl)cc3)CC2=O)CC1 (centres unmarked) | -15.7% |

| Compound | hERG current change (%, negative = inhibition) at 10uM |
| --- | --- |
| O=C(CC1C(=O)NCCN1Cc1ccccc1)NCCN1CCCCC1=O (centres unmarked) | 19.1% |
| CCCCCc1nc2ccccc2c(=O)n1-c1ccccc1[N+](=O)[O-] | -24.5% |
| Cc1cccc(CCNS(=O)(=O)c2cc3c(cc2C)NC(=O)CO3)c1 | -34.4% |
| Cn1ncc(Cl)c1C(=O)Nc1cc(C(F)(F)F)ccc1F | 29.5% |
| Cc1ccc(NC(=O)CCN2C(=O)C3CC=CCC3C2=O)cc1Cl (centres unmarked) | -10.9% |
| COCCn1c(N)c(Sc2ccc([N+](=O)[O-])cc2)c(=O)[nH]c1=O | -46.5% |
| Cc1c(C)n(C)c2ccc([N+](=O)[O-])cc12 | -4.04% |
| C=CCc1ccc(OCCCOc2ccc(C(=O)O)cc2)c(OC)c1 | -1.14% |
| Cn1c(SCC(=O)NCCN2C(=O)CSC2=O)nc2ccccc2c1=O | -2.05% |
| CCN(CC)P(=O)(Nc1ccc(Br)cc1)c1c(C)nn(CCC#N)c1NC(=O)c1ccc(Cl)cc1 (centres unmarked) | 7.19% |
| O=C(/C=C/c1ccc(OC(F)F)cc1)OCC(=O)N1CCN(C(=O)c2ccco2)CC1 | -71% |
| COCC1CCCN(Cc2nc(-c3ccc4c(c3)OCO4)no2)C1 (centres unmarked) | -5.71% |
| O=C1[C@@H]2Cc3c([nH]c4ccccc34)C(c3ccc([N+](=O)[O-])cc3)N2C(=O)CN1C1CC1 (some centres unmarked) | -25.2% |
| COc1ccc(CCN(C)C(=O)C2CC(=O)N(Cc3ccc(C)cc3)C2)cc1OC (centres unmarked) | 0.405% |
| CC(=O)Nc1ccc2nc(-c3ccco3)[nH]c2c1 | 7.99% |
| Fc1ccc(CN2CCSCC2)cc1Br | -11.1% |
| CC(=O)n1cc([C@@H]2C=C(C(=O)N3CCN(Cc4ccc5c(c4)OCO5)CC3)O[C@H](OCc3ccc(CO)cc3)C2)c2ccccc21 | -17.5% |
| O=C(CSc1ccccc1)NCCSCc1ccccc1 | -3.89% |
| CC1(CCC(=O)N2CCCC(N3CCN(c4cccc(C(F)(F)F)c4)CC3)C2)CC1 (centres unmarked) | -61.5% |
| NC(=O)c1ccc(-c2noc(-c3cccc(Cl)c3)n2)cc1 | 19.4% |
